Experimental data reported in the supplement of paper PMC7411054.
Structures can show the parent of a compound that is named as a salt.

Tests used:
Experiment in all cases: phenotypically active (imaging signature differs from DMSO and reproducible) at any of 0.3-9 uM (binary (1 = active, 0 = inactive)); higher = active
Details in all cases: treatment time: 24 h
[1] = system: A549-ACTB-RAB5A
Procedure, shortened: (§1)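 Fifteen gene-edited A549, HepG2 and WPMY1 reporter lines (BFP segmentation plus GFP and RFP/FusionRed markers) were treated at 0.3, 1, 3 or 9 µM for 24 h, four wells each, then imaged live. Live-cell features per well were normalised to DMSO control wells. Deviation required ≥3 of 4 wells beyond the 95th percentile of DMSO Euclidean distances, and reproducibility required median replicate Pearson correlation above the 95th percentile of non-replicates. Phenotypic activity needed both criteria.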

[2] = system: A549-CANX-COX4
Procedure, shortened: as §1

[3] = system: A549-GM130-SQSTM1
Procedure, shortened: as §1

[4] = system: A549-TP53BP1-CLTA
Procedure, shortened: as §1

[5] = system: A549-TUBA1B-RELA
Procedure, shortened: as §1

[6] = system: HepG2-ACTB-RAB5A
Procedure, shortened: as §1

[7] = system: HepG2-CANX-COX4
Procedure, shortened: as §1

[8] = system: HepG2-GM130-SQSTM1
Procedure, shortened: as §1

[9] = system: HepG2-TP53BP1-CLTA
Procedure, shortened: as §1

[10] = system: HepG2-TUBA1B-RELA
Procedure, shortened: as §1

[11] = system: WPMY1-ACTB-RAB5A
Procedure, shortened: as §1

[12] = system: WPMY1-CANX-COX4
Procedure, shortened: as §1

[13] = system: WPMY1-GM130-SQSTM1
Procedure, shortened: as §1

[14] = system: WPMY1-TP53BP1-CLTA
Procedure, shortened: as §1

[15] = system: WPMY1-TUBA1B-RELA
Procedure, shortened: as §1

Measured: phenotypically active

CSc1ccc(C(=O)c2[nH]c(=O)[nH]c2C)cc1 [Enoximone]
inactive: [1] 0 | [2] 0 | [3] 0 | [4] 0 | [5] 0 | [6] 0 | [7] 0 | [8] 0 | [9] 0 | [10] 0 | [11] 0 | [12] 0 | [13] 0 | [14] 0 | [15] 0

O=C(O)c1cccc(C(=O)O)n1 [2,6-Pyridinedicarboxylic Acid]
inactive: [1] 0 | [2] 0 | [3] 0 | [4] 0 | [5] 0 | [6] 0 | [7] 0 | [8] 0 | [9] 0 | [10] 0 | [11] 0 | [12] 0 | [13] 0 | [14] 0 | [15] 0

CCCCCCCCCCCCCCCC(=O)C(F)(F)F
inactive: [1] 0 | [2] 0 | [3] 0 | [4] 0 | [5] 0 | [6] 0 | [7] 0 | [8] 0 | [9] 0 | [10] 0 | [11] 0 | [12] 0 | [13] 0 | [14] 0 | [15] 0

CCCC(=O)O [Sodium butyrate]
inactive: [1] 0 | [2] 0 | [3] 0 | [4] 0 | [5] 0 | [6] 0 | [7] 0 | [8] 0 | [9] 0 | [10] 0 | [11] 0 | [12] 0 | [13] 0 | [14] 0 | [15] 0

C#C[C@]1(O)CC[C@H]2[C@@H]3CCC4=CCCC[C@@H]4[C@H]3C(=C)C[C@@]21CC [desogestrel]
inactive: [1] 0 | [2] 0 | [3] 0 | [4] 0 | [5] 0 | [6] 0 | [7] 0 | [8] 0 | [9] 0 | [10] 0 | [11] 0 | [12] 0 | [13] 0 | [14] 0 | [15] 0

O=C(O)[C@]1(O)C[C@H](O)[C@@H](O)[C@@H](O)C1 [Quinic acid]
inactive: [1] 0 | [2] 0 | [3] 0 | [4] 0 | [5] 0 | [6] 0 | [7] 0 | [8] 0 | [9] 0 | [10] 0 | [11] 0 | [12] 0 | [13] 0 | [14] 0 | [15] 0

CC(C)C(=O)c1c(C(C)C)nn2ccccc12 [Ibudilast]
inactive: [1] 0 | [2] 0 | [3] 0 | [4] 0 | [5] 0 | [6] 0 | [7] 0 | [8] 0 | [9] 0 | [10] 0 | [11] 0 | [12] 0 | [13] 0 | [14] 0 | [15] 0

CCc1ccc(CCOc2ccc(CC3SC(=O)NC3=O)cc2)nc1 (stereo not given) [Pioglitazone hydrochloride]
inactive: [1] 0 | [2] 0 | [3] 0 | [4] 0 | [5] 0 | [6] 0 | [7] 0 | [8] 0 | [9] 0 | [10] 0 | [11] 0 | [12] 0 | [13] 0 | [14] 0 | [15] 0

CC(C)[C@H]1CC[C@H](C(=O)N[C@H](Cc2ccccc2)C(=O)O)CC1 [nateglinide]
inactive: [1] 0 | [2] 0 | [3] 0 | [4] 0 | [5] 0 | [6] 0 | [7] 0 | [8] 0 | [9] 0 | [10] 0 | [11] 0 | [12] 0 | [13] 0 | [14] 0 | [15] 0

CCc1c(C)[nH]c2c1C(=O)C(CN1CCOCC1)CC2 (stereo not given) [molindone]
inactive: [1] 0 | [2] 0 | [3] 0 | [4] 0 | [5] 0 | [6] 0 | [7] 0 | [8] 0 | [9] 0 | [10] 0 | [11] 0 | [12] 0 | [13] 0 | [14] 0 | [15] 0

Cc1ccc(-c2cc(C(F)(F)F)nn2-c2ccc(S(N)(=O)=O)cc2)cc1 [celecoxib]
inactive: [1] 0 | [2] 0 | [3] 0 | [4] 0 | [5] 0 | [6] 0 | [7] 0 | [8] 0 | [9] 0 | [10] 0 | [11] 0 | [12] 0 | [13] 0 | [14] 0 | [15] 0

CCOC(=O)C1=C(C)NC(=S)N[C@H]1c1cccc(O)c1 [Monastrol]
inactive: [1] 0 | [2] 0 | [3] 0 | [4] 0 | [5] 0 | [6] 0 | [7] 0 | [8] 0 | [9] 0 | [10] 0 | [11] 0 | [12] 0 | [13] 0 | [14] 0 | [15] 0
